Assay results taken from PubChem BioAssay (Tox21).
Inconclusive results are not listed. The source made the active and inactive calls. Unless noted, the call rests on the fitted dose curve; in most records, active means well fitted curve in the direction sought with a large enough effect in the repeat runs; inconclusive means weak or mixed curves; inactive means no such curve, though single readings can be large; an effect the other way counts as inactive or inconclusive.

Assays:
[1] = target: Peroxisome proliferator-activated receptor delta (Homo sapiens) (UniProt Q03181); assay: qHTS assay to identify small molecule agonists of the peroxisome proliferator-activated receptor delta (PPARd) signaling pathway (AID 743212; calls by dose curve;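 further: HEK293H cells with PPARd UAS beta-lactamase reporter GeneBLAzer system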)
Procedure, shortened: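 Steps: seed PPARd-bla HEK293H cells; incubate 5 h, 37 C, 5% CO2; add compounds in DMSO; incubate, 37 C; add LiveBLAzer B/G FRET substrate; hold 2 h at room temperature; measure fluorescence.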

[2] = qHTS assay to identify small molecule antagonists of the peroxisome proliferator-activated receptor delta (PPARd) signaling pathway - cell viability counter screen (AID 743213); further: nearly all actives have a fitted effect of over 50% in size
Procedure, shortened: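 Luminescence from CellTiter-Glo, added after the bla read and incubated 30 min at room temperature, gives viability of HEK293H PPARd-bla cells exposed to compounds for 17 h at 37 C with 300 nM L165041.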

[3] = target: Peroxisome proliferator-activated receptor delta (Homo sapiens) (UniProt Q03181); assay: qHTS assay to identify small molecule antagonists of the peroxisome proliferator-activated receptor delta (PPARd) signaling pathway (AID 743215; active means well fitted inhibition curve with a large enough effect in the signal ratio in the repeat runs, not every such curve was filed as active; the % refers to the signal ratio;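 further: cells stimulated with agonist L165041 at 300 nM final during compound exposure; series mostly up to about 62 µM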)
Procedure, shortened: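 Screen format: qHTS, antagonist mode. HEK293H PPARd-bla cells received compound and 300 nM L165041 (final), 17 h, 37 C. Beta-lactamase detected via FRET substrate fluorescence, 2 h, room temperature.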

[4] = target: Bile acid receptor (Homo sapiens) (UniProt Q96RI1); assay: qHTS assay to identify small molecule antagonists of the farnesoid-X-receptor (FXR) signaling pathway (AID 743217; active means well fitted inhibition curve with a large enough effect in the signal ratio in the repeat runs, not every such curve was filed as active; the % refers to the signal ratio)
Procedure, shortened: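 Quantitative HTS, beta-lactamase reporter format: FXR-UAS-bla HEK 293T cells co-treated 16 h at 37 °C with compounds and 50 uM final chenodeoxycholic acid, then read by B/G FRET fluorescence.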

[5] = qHTS assay to identify small molecule agonists of the farnesoid-X-receptor (FXR) signaling pathway - cell viability counter screen (AID 743218); further: nearly all actives have a fitted effect of over 45% in size
Procedure, shortened: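 Same-well cytotoxicity check on FXR-UAS-bla HEK 293T cells: 5 h attachment, 16 h compound at 37 C, CellTiter-Glo luminescence read at room temperature after 30 min.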

[6] = target: Bile acid receptor (Homo sapiens) (UniProt Q96RI1); assay: qHTS assay to identify small molecule agonists of the farnesoid-X-receptor (FXR) signaling pathway (AID 743220; active means well fitted activation curve with a large enough effect in the signal ratio in the repeat runs, not every such curve was filed as active; the % refers to the signal ratio)
Procedure, shortened: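 FXR-UAS-bla HEK 293T cells carrying a UAS-driven beta-lactamase reporter were plated for 5 h at 37C/5% CO2, then exposed to DMSO-dissolved Tox21 10K compounds for 16 h at 37C. A LiveBLAzer B/G FRET substrate was loaded for 2 h at room temperature before fluorescence reading.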

[7] = target: Vitamin D3 receptor (Homo sapiens) (UniProt P11473); assay: qHTS assay to identify small molecule agonists of the vitamin D receptor (VDR) signaling pathway (AID 743222; calls by dose curve)
Procedure, shortened: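 Using LiveBLAzer B/G FRET detection, agonism was scored in VDR-bla cells exposed overnight (16 h, 37C) to DMSO-dissolved compounds; substrate incubation was 2 h at room temperature.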

[8] = target: Vitamin D3 receptor (Homo sapiens) (UniProt P11473); assay: qHTS assay to identify small molecule antagonists of the vitamin D receptor (VDR) signaling pathway (AID 743223; active means well fitted inhibition curve with a large enough effect in the signal ratio in the repeat runs, not every such curve was filed as active; the % refers to the signal ratio)
Procedure, shortened: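 Reporter line VDR-bla; stimulus 1alpha,25-(OH)2 vitamin D3, 3 nM final; compound co-addition, 16 h 37C/5% CO2; LiveBLAzer B/G substrate 2 h RT; fluorescence intensity.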

[9] = qHTS assay to identify small molecule agonists of the vitamin D receptor (VDR) signaling pathway - cell viability counter screen (AID 743224); further: series mostly up to about 63 µM; nearly all actives have a fitted effect of over 50% in size
Procedure, shortened: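 Counter screen for cytotoxicity: VDR-bla cells at 2,000 cells/well, 16 h compound exposure, then CellTiter-Glo luminescence after the beta-lactamase measurement.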

[10] = qHTS assay to identify small molecule antagonists of the farnesoid-X-receptor (FXR) signaling pathway - cell viability counter screen (AID 743221; active means well fitted cell-killing curve with a large enough effect in the repeat runs, not every such curve was filed as active; further: nearly all actives have a fitted effect of over 50% in size)
Procedure, shortened: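 After a 5 h settling period, FXR-bla HEK 293T cells receive compound and chenodeoxycholic acid (50 uM final) and incubate 16 h at 37 C; CellTiter-Glo luminescence, read after 30 min at room temperature, reports cell viability.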

Measured: Potency

Vitamin D3 receptor (Homo sapiens), sequence (P11473 whole entry, looked up): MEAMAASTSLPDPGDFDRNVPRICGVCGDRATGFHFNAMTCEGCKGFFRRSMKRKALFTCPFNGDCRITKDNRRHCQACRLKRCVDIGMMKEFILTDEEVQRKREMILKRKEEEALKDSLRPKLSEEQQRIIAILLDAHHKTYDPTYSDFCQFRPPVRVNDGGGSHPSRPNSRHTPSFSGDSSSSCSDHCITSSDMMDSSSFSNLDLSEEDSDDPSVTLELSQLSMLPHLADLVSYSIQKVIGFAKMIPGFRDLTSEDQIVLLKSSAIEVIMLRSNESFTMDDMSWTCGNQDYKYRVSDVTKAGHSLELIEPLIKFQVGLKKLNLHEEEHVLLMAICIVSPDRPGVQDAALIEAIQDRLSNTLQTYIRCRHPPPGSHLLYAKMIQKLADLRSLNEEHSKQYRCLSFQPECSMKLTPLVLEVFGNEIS
Bile acid receptor (Homo sapiens), sequence (Q96RI1 whole entry, looked up): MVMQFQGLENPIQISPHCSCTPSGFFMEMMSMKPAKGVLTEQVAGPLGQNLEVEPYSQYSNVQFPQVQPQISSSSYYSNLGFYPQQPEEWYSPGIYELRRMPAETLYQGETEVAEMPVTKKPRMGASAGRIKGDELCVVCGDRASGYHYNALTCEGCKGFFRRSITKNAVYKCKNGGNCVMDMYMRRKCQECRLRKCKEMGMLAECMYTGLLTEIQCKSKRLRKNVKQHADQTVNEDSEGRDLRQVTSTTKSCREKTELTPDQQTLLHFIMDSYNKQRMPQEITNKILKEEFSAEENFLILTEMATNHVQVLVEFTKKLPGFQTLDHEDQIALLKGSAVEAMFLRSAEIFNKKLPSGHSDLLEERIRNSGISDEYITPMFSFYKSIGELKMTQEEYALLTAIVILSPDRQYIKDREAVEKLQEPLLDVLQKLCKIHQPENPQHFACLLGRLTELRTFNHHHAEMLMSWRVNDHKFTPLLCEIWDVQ
Peroxisome proliferator-activated receptor delta (Homo sapiens), sequence (Q03181 whole entry, looked up): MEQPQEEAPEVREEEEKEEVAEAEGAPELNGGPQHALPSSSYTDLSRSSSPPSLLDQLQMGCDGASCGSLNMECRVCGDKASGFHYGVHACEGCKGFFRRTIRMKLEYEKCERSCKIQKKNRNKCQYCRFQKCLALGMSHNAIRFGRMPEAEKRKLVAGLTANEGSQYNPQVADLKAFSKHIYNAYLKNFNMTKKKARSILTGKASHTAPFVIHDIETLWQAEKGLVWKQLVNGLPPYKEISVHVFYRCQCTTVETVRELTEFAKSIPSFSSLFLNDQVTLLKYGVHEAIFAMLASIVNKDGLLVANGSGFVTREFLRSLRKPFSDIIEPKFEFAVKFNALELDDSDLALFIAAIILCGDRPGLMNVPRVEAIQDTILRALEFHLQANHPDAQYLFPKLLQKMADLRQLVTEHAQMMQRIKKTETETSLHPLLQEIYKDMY

CCN(CC)CC1CCCCN1CC(=O)N1c2ccccc2C(=O)Nc2cccnc21 (centres undefined)
not listed: [10]
inactive: all other assays above

Oc1ccccc1C=NCc1ccccc1
not listed: [4]
inactive: all other assays above

CC(=O)OC1C2(C)CCC(C2)C1(C)C (centres undefined)
not listed: [5] | [7] | [8]
inactive: all other assays above

CCCCCCCCCC/C=C/C#N
inactive: all assays above

CNCCC(Oc1ccccc1OC)c1ccccc1 (centres undefined)
not listed: [4] | [7] | [10]
inactive: all other assays above

CCCCCCCCOC(=O)CCCCCCCCC(=O)OCCCCCCCC
not listed: [4]
inactive: all other assays above

CS(=O)(=O)c1ccc([C@@H](O)[C@@H](CF)NC(=O)C(Cl)Cl)cc1
not listed: [7] | [8]
inactive: all other assays above

CN1CCN(C2=Nc3cc(F)ccc3Cc3ccccc32)CC1
not listed: [10]
inactive: all other assays above

CN(CC1(C)CCCO1)S(=O)(=O)c1ccc(Cl)c(S(N)(=O)=O)c1 (centres undefined)
inactive: [1] | [2] | [3] | [5] | [6] | [9]

CC(=O)N(CC(O)CN(C(C)=O)c1c(I)c(C(=O)NCC(O)CO)c(I)c(C(=O)NCC(O)CO)c1I)c1c(I)c(C(=O)NCC(O)CO)c(I)c(C(=O)NCC(O)CO)c1I (centres undefined)
not listed: [7]
inactive: all other assays above

FC(F)(F)C(Cl)(Cl)Cl
not listed: [7] | [8]
inactive: all other assays above

O=C1C=CC(=O)O1
not listed: [7]
inactive: all other assays above

C[C@]12CCC(=O)C=C1CC[C@@H]1[C@@H]2CC[C@@]2(C)[C@H]1CC[C@]2(O)C(=O)CO
not listed: [4] | [6]
inactive: all other assays above

CC1=C(O)C(=O)OC1C (centres undefined)
not listed: [5]
inactive: all other assays above

C=CC(C)(O)CC/C=C(\C)CCC=C(C)C (centres undefined)
not listed: [7] | [8]
inactive: all other assays above

CN1[C@@H]2CC[C@H]1CC(OC(=O)c1c[nH]c3ccccc13)C2 (some centres undefined)
not listed: [5] | [7] | [8]
inactive: all other assays above

N#CSCC(=O)O
inactive: [1] | [2] | [3] | [5] | [6] | [9]

CN1CCN(c2c(F)cc3c(=O)c(C(=O)O)cn4c3c2SCC4)CC1
inactive: all assays above

O=C(Cl)c1cccc([N+](=O)[O-])c1
inactive: all assays above

NNS(=O)(=O)c1ccc(Oc2ccc(S(=O)(=O)NN)cc2)cc1
inactive: all assays above

O=C1CCC(C2CCCCC2)CC1
not listed: [5]
inactive: all other assays above

CC(C)=CCC[C@](C)(O)[C@@H]1CC=C(C)CC1
inactive: [1] | [2]

COc1nc(C)nc(NC(=O)NS(=O)(=O)c2ccccc2OCCCl)n1
not listed: [4] | [8] | [10]
inactive: all other assays above

CC(CNC1CCCCC1)OC(=O)c1ccccc1 (centres undefined)
not listed: [4] | [7] | [8]
inactive: all other assays above

O=c1[nH]c(=O)n([C@H]2C[C@H](O)[C@@H](CO)O2)cc1C(F)(F)F
not listed: [4] | [7]
inactive: all other assays above

CC1CN(c2ccccc2)NC1=O (centres undefined)
not listed: [5] | [8] | [9]
inactive: all other assays above

O=[N+]([O-])c1nccn1CO[C@@H](CO)[C@H](O)CO
not listed: [4] | [7] | [8]
inactive: all other assays above

CCOC(=O)C1CC(=O)C(=C(O)C2CC2)C(=O)C1 (centres undefined)
not listed: [4] | [7]
inactive: all other assays above

CN1CCN(N)CC1
not listed: [7] | [8]
inactive: all other assays above

NC/C=C/C(=O)O
not listed: [4] | [6]
inactive: all other assays above

NCCC(O)(P(=O)(O)O)P(=O)(O)O
inactive: [1] | [2] | [3] | [4] | [5] | [6]

CCCCCCCCCC#N
inactive: [1] | [2] | [3] | [5] | [10] | [7]

CCC1(C)NC(=O)NC1=O (centres undefined)
inactive: all assays above

CCC(=O)Nc1ccc(O)cc1
not listed: [4] | [7]
inactive: all other assays above

CCOC(=O)CS
not listed: [10]
inactive: all other assays above

COc1cc(C)ccc1C(C)C
inactive: all assays above

COC(=O)/C=C(/C)N
not listed: [7] | [10]
inactive: all other assays above

CC(=O)OC(C)OC(C)=O
not listed: [4]
inactive: all other assays above

CC(C)OC(C)C
not listed: [4] | [6] | [7]
inactive: all other assays above

Cc1ccc([N+](=O)[O-])c(N)c1
not listed: [4] | [6] | [10]
inactive: all other assays above

FC(F)(F)c1ccccc1
not listed: [4] | [6]
inactive: all other assays above

CC(C)(CO)[C@@H](O)C(=O)NCCC(=O)O
inactive: [1] | [2] | [3] | [5] | [8] | [9]

CCCOc1ccc2c(c1)CC[C@@H]1[C@@H]2CC[C@]2(C)C(OC)CC[C@@H]12 (some centres undefined)
not listed: [4] | [6] | [8]
inactive: all other assays above

CCOC(=O)[C@H](CCc1ccccc1)N[C@@H](C)C(=O)N1Cc2cc(OC)c(OC)cc2C[C@H]1C(=O)O
not listed: [4] | [6]
inactive: all other assays above

CC(C)Nc1nc(N)nc(Cl)n1
not listed: [4] | [6]
inactive: all other assays above

CCOC(=O)c1ccccc1O
not listed: [4] | [6] | [7]
inactive: all other assays above

C=C(C)C(=O)OCCOP(=O)(O)O
not listed: [4] | [6] | [8]
inactive: all other assays above

CC(C)S
not listed: [4] | [6] | [8]
inactive: all other assays above

Cc1ccc(C=O)s1
not listed: [4] | [6]
inactive: all other assays above

C1CSCCS1
inactive: [1] | [2] | [3] | [5] | [10] | [9]

CCOc1ccc(NS(=O)(=O)c2ccc(N)cc2)nn1
inactive: [1] | [2] | [3] | [5] | [10] | [9]

Cc1cc(S(=O)(=O)O)c(N)cc1Cl
inactive: [1] | [2] | [3] | [5] | [9]

O=C1CCCCC1C1CCCCC1 (centres undefined)
not listed: [4] | [6]
inactive: all other assays above

C=Cc1ccccc1
not listed: [4] | [6] | [7]
inactive: all other assays above

O=C(CC(=O)C(F)(F)F)c1ccccc1
not listed: [4] | [6] | [7]
inactive: all other assays above
